Assay outcomes deposited in PubChem by National Center for Advancing Translational Sciences (NCATS).
Compounds with a hit are over-represented: about 0.8% of the library has one in this group of screens.
Tb PGK inh – inhibitors of T. brucei phosphoglycerate kinase | PGK/GAPDH coupled, Kinase-Glo luminescence, 60 min | Potency, µM (titrated, usually from 57.5 µM), for inactives: at the top dose activity change, negative = inhibition, actives largely listed as inhibitors | actives 0.043% (n = 380,000) | AID 602233; also: potency is read from the fitted curve at half-maximal effect; % is scaled to controls: 0 for no effect and ±100 for the full control effect; nearly all actives have a fitted effect of over 60% in size
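Luminescent ATP detection (Kinase-Glo Plus) follows a 60-minute room-temperature incubation, with wells lacking PGK as controls. Buffer: 100 mM TEA (pH 7.6), 5 mM MgCl2, 0.01% Tween-20. Coupling enzyme GAPDH (100 nM final) supplies unstable 1,3-BPG in-well.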
FEN1 inh-1 – human FEN1 inhibition. Recombinant FEN1 flap cleavage, fluorescence, 15 min. actives 0.35% (n = 390,000). AID 588795. Potency, µM (highest dose often 114 µM), inactives show at the top dose activity change, negative = inhibition, most hits filed as inhibitors; also: potency is read from the fitted curve at half-maximal effect; % is scaled to controls: 0 for no effect and ±100 for the full control effect; nearly all actives have a fitted effect of over 65% in size
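Nuclease activity of 10 nM FEN1 was measured after 15 min of room-temperature exposure to titrated compounds, by adding 50 nM flap substrate and reading plates at 0 and 15 min.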
Tb PFK inh – blocks T. brucei phosphofructokinase. O15648. T. brucei PFK, ADP-Glo luminescence. Potency, µM (highest dose often 57.5 µM), inactives show at the top dose activity, negative = inhibition, hits mostly inhibitors. actives 0.17% (n = 330,000);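 also: potency is read from the fitted curve at half-maximal effect; 0% = uninhibited 1x PFK enzyme wells and -100% = no-enzyme wells; nearly all actives have a fitted effect of over 60% in size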
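Activity is normalized to no-enzyme wells (full inhibition) and 1.25 nM enzyme wells (no inhibition). Reaction: 0.5 mM F6P, 0.1 mM ATP, 45 min RT, ADP-Glo luminescence; concentration-response curves fitted and classed by quality.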
PI4K2A inh – blocks human PI4K2A kinase activity. Q9BTU6. activity change, negative = inhibition, % at 76.9 µM. actives 0.13% (n = 420,000). purified PI4K2A, ADP-Glo luminescence, 1 h; stronger effect = lower value; in the data active = activity change below about -50%; inconclusive = mostly about -30% to -49%;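 also: -100% = wells without enzyme as full effect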
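In this quantitative HTS, ADP production by PI4K2A was quantified luminescently after 1 h at ambient temperature; 100 microM adenosine served as plate-quality control.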
APEX1 inh – APE1 (human) endonuclease inhibition | P27695 | recombinant APE1, TAMRA/BHQ-2 abasic DNA cleavage fluorescence | Potency, µM (doses to about 65.8 µM), without a hit: top-dose activity change, negative = inhibition, hits mostly inhibitors | actives 0.35% (n = 350,000);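 also: potency is read from the fitted curve at half-maximal effect; plate controls were vehicle for no effect and reference inhibitor for full effect; nearly all actives have a fitted effect of over 55% in size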
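APE1 at 0.75 nM final was preincubated with compound 15 min at room temperature, then 50 nM double-stranded THF abasic-site substrate (5'-TAMRA/3'-BHQ-2) was added. Fluorescence (ex 525/em 598 nm) was read kinetically; third-minus-first read gave activity.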
TDP1 block – inhibitors of human tyrosyl-DNA phosphodiesterase TDP1. Q9NUW8. recombinant TDP1, AlphaScreen DNA substrate cleavage. Potency, µM (doses to about 130 µM), for inactives: at the top dose activity change, negative = inhibition, actives largely listed as inhibitors. actives 0.28% (n = 350,000); also: potency is read from the fitted curve at half-maximal effect; % is scaled to controls: 0 for no effect and ±100 for the full control effect; nearly all actives have a fitted effect of over 40% in size
Target sequence (Q9NUW8 whole entry, looked up): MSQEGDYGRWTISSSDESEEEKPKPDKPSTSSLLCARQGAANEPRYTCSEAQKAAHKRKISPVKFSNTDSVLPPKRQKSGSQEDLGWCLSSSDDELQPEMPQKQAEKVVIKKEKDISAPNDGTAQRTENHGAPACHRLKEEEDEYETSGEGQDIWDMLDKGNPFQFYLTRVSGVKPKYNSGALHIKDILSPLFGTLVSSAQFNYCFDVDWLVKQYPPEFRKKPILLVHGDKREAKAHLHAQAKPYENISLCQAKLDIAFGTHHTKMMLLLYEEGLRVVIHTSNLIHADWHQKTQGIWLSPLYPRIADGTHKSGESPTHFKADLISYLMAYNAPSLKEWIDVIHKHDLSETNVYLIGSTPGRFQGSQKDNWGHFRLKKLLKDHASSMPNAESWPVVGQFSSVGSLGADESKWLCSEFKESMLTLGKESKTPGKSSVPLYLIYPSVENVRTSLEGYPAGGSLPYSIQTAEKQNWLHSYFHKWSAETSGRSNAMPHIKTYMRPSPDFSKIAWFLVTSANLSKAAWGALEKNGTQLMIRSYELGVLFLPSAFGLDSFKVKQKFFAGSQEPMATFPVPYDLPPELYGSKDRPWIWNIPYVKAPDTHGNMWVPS
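Steps: enzyme plus compound, 15 min RT; add biotin/phosphotyrosine-FITC oligonucleotide (15 nM final), react 5 min; add donor/acceptor beads (10 ug/ml final), 10 min; read AlphaScreen. Tdp1 at 1 nM final.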
FEN1 inh-2 – FEN1 inhibition, cherry-pick retest | shares compounds with FEN1 inh-1 | actives 79% (n = 880) | FEN1 flap cleavage, TAMRA/BHQ2 fluorogenic DNA substrate | Potency, µM, hits mostly inhibitors; also: potency is read from the fitted curve at half-maximal effect; nearly all actives have a fitted effect of over 60% in size
* = called active by the depositor; [ ] = remark or other dose. Unless noted, calls follow the shape of the dose curve; as a rule, active = well fitted curve in the direction sought with a large enough effect; inconclusive = small, poorly fitted or top-dose-only effect, or another doubt; inactive = no such curve, though single readings can be large; an effect the other way counts as inactive or inconclusive.

`CCc1ccc(C(=O)c2cn(CC(=O)Nc3ccc4c(c3)OCO4)c3ccc(OC)cc3c2=O)cc1` gave Tb PGK inh -9%, FEN1 inh-1 32µM*, PI4K2A inh 7 and FEN1 inh-2 67*.
`c1ccc2c(N3CCOCC3)c3c(nc2c1)CCC3` gave Tb PGK inh 4%, FEN1 inh-1 17%, Tb PFK inh -5%, PI4K2A inh 0 and APEX1 inh 7%.
`COc1ccc(-c2nn(C)c3sc(C(=O)Nc4cc(OC)c(OC)c(OC)c4)cc23)cc1OC` gave Tb PGK inh 7%, FEN1 inh-1 10µM*, PI4K2A inh 3, TDP1 block 12% and FEN1 inh-2 7.6*.
COc1ccc2cc3[n+](cc2c1OC)CCc1cc2c(cc1-3)OCO2 was read as Tb PGK inh 5%, FEN1 inh-1 inconclusive, Tb PFK inh 1%, PI4K2A inh -11, APEX1 inh -6%, TDP1 block 2% and FEN1 inh-2 inconclusive.
NC(=O)NS(=O)(=O)c1ccc(Cl)cc1 was read as PI4K2A inh 2.
CN(C)CCNc1ccc2ncn3c4ccc(O)cc4c(=O)c1c23 was read as Tb PGK inh inactive, FEN1 inh-1 8.9µM*, PI4K2A inh inconclusive and FEN1 inh-2 4.8*.
Screening O=C1C=CC(=O)c2c(O)c(N3CCN(CCOCCO)CC3)c(Br)c(O)c21 returned Tb PGK inh inconclusive, FEN1 inh-1 32µM*, PI4K2A inh -60* and FEN1 inh-2 34*.
`O=C1CCc2cc(S(=O)(=O)Nc3cccnc3)ccc2N1` gave TDP1 block 2%.
Screening O=C(CNC(=O)c1ccc2n[nH]nc2c1)OC(C(=O)Nc1cc(C(F)(F)F)ccc1Cl)c1ccccc1 (configuration not stated) returned TDP1 block 0%.
Cc1cccc(C)c1NC(=O)COC(=O)c1ccccc1[N+](=O)[O-] was read as Tb PGK inh 0%, FEN1 inh-1 -11%, Tb PFK inh 0%, PI4K2A inh 5, APEX1 inh -8% and TDP1 block 4%.
COc1ccc(S(=O)(=O)N2CCOCC2)cc1NC(=O)COC(=O)c1ccc([N+](=O)[O-])s1 was read as Tb PGK inh -5%, FEN1 inh-1 -20%, Tb PFK inh 0%, PI4K2A inh -1, APEX1 inh inconclusive, TDP1 block 3% and FEN1 inh-2 6.7*.
`COc1cccc2c1C(=O)c1c(O)c3c(c(O)c1C2=O)CC(O)(C(=O)CO)CC3OC1CC(N(C)C)C(O)C(C)O1` (configuration not stated) gave Tb PGK inh -14%, FEN1 inh-1 18µM*, PI4K2A inh -9 and FEN1 inh-2 34*.
N=C1/C(=C/c2ccc(-c3cccc(C(=O)O)c3)o2)C(=O)N=C2SC(CC(=O)N3CCOCC3)=NN12 was read as Tb PGK inh inconclusive, FEN1 inh-1 35µM*, Tb PFK inh -7%, PI4K2A inh -6, APEX1 inh inconclusive, TDP1 block 8.9µM* and FEN1 inh-2 67*.
O=C(Nc1ccc2[nH]c(=O)[nH]c2c1)c1ccc([N+](=O)[O-])o1 was read as Tb PGK inh -15%, FEN1 inh-1 -24%, Tb PFK inh -27%, PI4K2A inh -11, APEX1 inh -25%, TDP1 block -19% and FEN1 inh-2 43*.
For COc1cc(N=Nc2ccc(C)cc2S(N)(=O)=O)c(C)cc1N the results were Tb PGK inh 0%, FEN1 inh-1 -14% and PI4K2A inh 5.
CC(C)(C)NCC(O)COc1ccccc1OCC1CCCO1 (configuration not stated) was read as PI4K2A inh 0.
`O=C(Nc1ccc2nc(-c3ccco3)c(-c3ccco3)nc2c1)N1CCN(c2ccccn2)CC1` gave Tb PGK inh -8%, FEN1 inh-1 inconclusive, Tb PFK inh inconclusive, PI4K2A inh inconclusive, APEX1 inh 8% and TDP1 block 0%.
`N=C1/C(=C\c2coc3ccc(O)cc3c2=O)C(=O)N=C2SC=CN12` gave Tb PGK inh -7%, FEN1 inh-1 50µM*, Tb PFK inh 1%, PI4K2A inh -3, APEX1 inh 2%, TDP1 block 0% and FEN1 inh-2 inconclusive.
For COc1ccc(N2CCc3c(C)nc4c(OC)cc(OC)cc4c32)cc1 the results were Tb PGK inh 22%, FEN1 inh-1 40µM*, Tb PFK inh 7%, PI4K2A inh 1, APEX1 inh -5%, TDP1 block 3% and FEN1 inh-2 38*.
Screening CCOc1ccc(-n2c(SCC(=O)NN=Cc3ccc(C(=O)O)cc3)nnc2-c2cccnc2)cc1 returned PI4K2A inh 1.
For Cc1ccc(/C=C/C(=O)NCc2ccccn2)o1 the results were Tb PGK inh inconclusive, FEN1 inh-1 -26%, Tb PFK inh inconclusive, PI4K2A inh -2, APEX1 inh inconclusive and TDP1 block 14µM*.
`CC(C)(C)NS(=O)(=O)c1cccc(-c2nnc(SCc3ccc(C(=O)O)cc3)n2-c2ccccc2)c1` gave APEX1 inh 50%.
COC(=O)CN1CCN(C(=O)c2csc(-c3ccccc3)n2)CC1 was read as PI4K2A inh 1.
Screening Cc1cccc(NC(=O)C2CCCN2S(=O)(=O)c2cccnc2)c1C (configuration not stated) returned PI4K2A inh -3.
CC(=O)Nc1ccc(SCC(=O)O)cc1 was read as Tb PGK inh -3%, FEN1 inh-1 -16%, Tb PFK inh -2%, PI4K2A inh 0, APEX1 inh 3% and TDP1 block 4%.
`CC(C)(C)n1ncc2c(=O)n(Cc3ccc(F)cc3Cl)cnc21` gave FEN1 inh-1 5% and APEX1 inh 16%.
